According to the supplement of paper PMC8728848:
Shown is part of a subset that was picked to be rich in the strongest signals.

Tests used:
Experiment in all cases: glycan array binding signal (z-score within array); higher = stronger binding
Conditions in all cases: glycan notation: IUPAC condensed, linker removed
[1] = biological target: Fuc(a1-2)Gal(b1-4)GlcNAc(b1-2)Man
How it was run: (§1)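 Glycan array data came from 3228 arrays in the Consortium for Functional Glycomics database, and only arrays with an available protein sequence were kept. Glycan names were put into IUPAC-condensed notation, and columns mapping to the same glycan were averaged. The binding signal is a within-array Z-score, averaged across arrays of one protein sequence run at different concentrations or buffers and across linkers. A negative Z-score can be read as non-binding.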

[2] = biological target: Fuc(a1-2)[Gal(a1-3)]Gal(b1-3)GalNAc(b1-3)Gal(a1-4)Gal(b1-4)Glc
How it was run: as §1

[3] = biological target: Fuc(a1-2)[GalNAc(a1-3)]Gal(b1-4)GlcNAc(b1-2)Man(a1-3)[Fuc(a1-2)[GalNAc(a1-3)]Gal(b1-4)GlcNAc(b1-2)Man(a1-6)]Man(b1-4)GlcNAc(b1-4)[Fuc(a1-6)]GlcNAc
How it was run: as §1

[4] = biological target: Fuc(a1-3)[Gal3S(b1-4)]Glc
How it was run: as §1

[5] = biological target: Fuc(a1-3)[GalNAc(b1-4)]GlcNAc6S
How it was run: as §1

[6] = biological target: Fuc(b1-3)GlcNAc
How it was run: as §1

[7] = biological target: Gal(a1-3)Gal(b1-4)GlcNAc(b1-2)Man(a1-3)[Gal(a1-3)Gal(b1-4)GlcNAc(b1-2)Man(a1-6)]Man(b1-4)GlcNAc(b1-4)GlcNAc
How it was run: as §1

[8] = biological target: Gal(a1-3)Gal(b1-4)[Fuc(a1-3)]GlcNAc(b1-2)Man(a1-3)[Gal(a1-3)Gal(b1-4)[Fuc(a1-3)]GlcNAc(b1-2)Man(a1-6)]Man(b1-4)GlcNAc(b1-4)GlcNAc
How it was run: as §1

[9] = biological target: Gal(a1-4)Gal(b1-3)GlcNAc(b1-2)Man(a1-3)[Gal(a1-4)Gal(b1-3)GlcNAc(b1-2)Man(a1-6)]Man(b1-4)GlcNAc(b1-4)GlcNAc
How it was run: as §1

[10] = biological target: Gal(a1-4)Gal(b1-4)GlcNAc(b1-2)Man(a1-3)[Gal(a1-4)Gal(b1-4)GlcNAc(b1-2)Man(a1-6)]Man(b1-4)GlcNAc(b1-4)GlcNAc
How it was run: as §1

[11] = biological target: Gal(b1-3)GalNAc
How it was run: as §1

[12] = biological target: Gal(b1-3)GalNAc(b1-4)Gal(b1-4)Glc
How it was run: as §1

[13] = biological target: Gal(b1-3)GlcNAc(a1-3)Gal(b1-4)GlcNAc
How it was run: as §1

[14] = biological target: Gal(b1-3)GlcNAc(b1-2)Man
How it was run: as §1

[15] = biological target: Gal(b1-3)GlcNAc(b1-2)Man(a1-3)[Gal(b1-3)GlcNAc(b1-2)Man(a1-6)]Man(b1-4)GlcNAc(b1-4)GlcNAc
How it was run: as §1

[16] = biological target: Gal(b1-3)GlcNAc(b1-3)Gal(b1-3)GlcNAc
How it was run: as §1

[17] = biological target: Gal(b1-4)GalNAc(a1-3)[Fuc(a1-2)]Gal(b1-4)GlcNAc
How it was run: as §1

[18] = biological target: Gal(b1-4)GlcNAc(b1-2)Man(a1-3)[Gal(b1-4)GlcNAc(b1-2)Man(a1-6)]Man(b1-4)GlcNAc(b1-4)GlcNAc
How it was run: as §1

[19] = biological target: Gal(b1-4)GlcNAc(b1-2)Man(a1-3)[GlcNAc(b1-2)Man(a1-6)]Man(b1-4)GlcNAc(b1-4)GlcNAc
How it was run: as §1

[20] = biological target: Gal(b1-4)GlcNAc(b1-2)Man(a1-3)[Man(a1-6)]Man(b1-4)GlcNAc(b1-4)GlcNAc
How it was run: as §1

[21] = biological target: Gal(b1-4)GlcNAc(b1-2)Man(a1-6)[GlcNAc(b1-2)Man(a1-3)]Man(b1-4)GlcNAc(b1-4)GlcNAc
How it was run: as §1

[22] = biological target: Gal(b1-4)GlcNAc(b1-3)Gal(b1-4)GlcNAc(b1-2)[Gal(b1-4)GlcNAc(b1-3)Gal(b1-4)GlcNAc(b1-6)]Man(a1-6)[Gal(b1-4)GlcNAc(b1-3)Gal(b1-4)GlcNAc(b1-2)Man(a1-3)]Man(b1-4)GlcNAc(b1-4)[Fuc(a1-6)]GlcNAc
How it was run: as §1

[23] = biological target: Gal(b1-4)GlcNAc(b1-3)Gal(b1-4)GlcNAc(b1-3)[Gal(b1-4)GlcNAc(b1-3)Gal(b1-4)GlcNAc(b1-6)]GalNAc
How it was run: as §1

[24] = biological target: Gal4S(b1-4)GlcNAc
How it was run: as §1

[25] = biological target: Gal6S(b1-4)Glc6S
How it was run: as §1

[26] = biological target: GalNAc(a1-3)Gal
How it was run: as §1

[27] = biological target: GalNAc(a1-3)GalNAc(b1-3)Gal(a1-4)Gal(b1-4)Glc
How it was run: as §1

[28] = biological target: GalNAc(b1-4)GlcNAc(b1-2)Man(a1-3)[GalNAc(b1-4)GlcNAc(b1-2)Man(a1-6)]Man(b1-4)GlcNAc(b1-4)GlcNAc
How it was run: as §1

[29] = biological target: GalNAc3S(b1-4)GlcNAc
How it was run: as §1

[30] = biological target: GalNAc6S(b1-4)GlcNAc
How it was run: as §1

B1: GNL (Galanthus nivalis) (protein)
chain: MGHHHHHHHHYGTLENGHWLMVGMSIFSKDRTVELRMQDDGKLAIYYNDHCAWQSTAQQVNNAKGAVMQGDGNFCIYDKNGKATWHTNTAAPSGDSHTFVSVQDDGNLVLYKNNGATPIWSSKSNK
B1 was tested, and the “glycan array binding signal (z-score)” value [1] was -0.231, the “glycan array binding signal (z-score)” value [2] was -0.172 and the “glycan array binding signal (z-score)” value [3] was -0.207. The “glycan array binding signal (z-score)” value [4] was -0.237, the “glycan array binding signal (z-score)” value [5] was -0.181 and the “glycan array binding signal (z-score)” value [6] was -0.156. The “glycan array binding signal (z-score)” value [7] was 3.44, the “glycan array binding signal (z-score)” value [8] was -0.054 and the “glycan array binding signal (z-score)” value [9] was 4.92. For the same binder, the “glycan array binding signal (z-score)” value [10] was 5.71, the “glycan array binding signal (z-score)” value [11] was -0.233 and the “glycan array binding signal (z-score)” value [12] was -0.061. The “glycan array binding signal (z-score)” value [13] was -0.174, the “glycan array binding signal (z-score)” value [14] was -0.16 and the “glycan array binding signal (z-score)” value [15] was 4.54. The “glycan array binding signal (z-score)” value [16] was -0.228, the “glycan array binding signal (z-score)” value [17] was -0.257 and the “glycan array binding signal (z-score)” value [18] was 4.76. For the same binder, the “glycan array binding signal (z-score)” value [19] was 3.92, the “glycan array binding signal (z-score)” value [20] was 10.9 and the “glycan array binding signal (z-score)” value [21] was 7.59. For the same binder, the “glycan array binding signal (z-score)” value [22] was -0.241, the “glycan array binding signal (z-score)” value [23] was -0.222 and the “glycan array binding signal (z-score)” value [24] was -0.212. For the same binder, the “glycan array binding signal (z-score)” value [25] was -0.207, the “glycan array binding signal (z-score)” value [26] was -0.25 and the “glycan array binding signal (z-score)” value [27] was -0.305. For the same binder, the “glycan array binding signal (z-score)” value [28] was -0.248, the “glycan array binding signal (z-score)” value [29] was -0.219 and the “glycan array binding signal (z-score)” value [30] was -0.21.
